The full list was thinned out, with hits kept by preference.
mcGAS MS inh – inhibitors of Mus musculus cyclic GMP-AMP synthase, initial high-throughput assay, cell-free, RapidFire MS; Q8C6L5; recombinant mouse cGAS, cGAMP by RapidFire MS; inhibition, % at 12.5 µM; hit rate 0.18% among 130,000;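 active = inhibition of cGAS enzyme activity at or above 60%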;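 note: enzyme stimulated by 45 bp dsDNA with ATP and GTP substrates; cGAMP share of summed cGAMP plus half ATP and half GTP signals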
Target sequence (Q8C6L5 whole entry, looked up): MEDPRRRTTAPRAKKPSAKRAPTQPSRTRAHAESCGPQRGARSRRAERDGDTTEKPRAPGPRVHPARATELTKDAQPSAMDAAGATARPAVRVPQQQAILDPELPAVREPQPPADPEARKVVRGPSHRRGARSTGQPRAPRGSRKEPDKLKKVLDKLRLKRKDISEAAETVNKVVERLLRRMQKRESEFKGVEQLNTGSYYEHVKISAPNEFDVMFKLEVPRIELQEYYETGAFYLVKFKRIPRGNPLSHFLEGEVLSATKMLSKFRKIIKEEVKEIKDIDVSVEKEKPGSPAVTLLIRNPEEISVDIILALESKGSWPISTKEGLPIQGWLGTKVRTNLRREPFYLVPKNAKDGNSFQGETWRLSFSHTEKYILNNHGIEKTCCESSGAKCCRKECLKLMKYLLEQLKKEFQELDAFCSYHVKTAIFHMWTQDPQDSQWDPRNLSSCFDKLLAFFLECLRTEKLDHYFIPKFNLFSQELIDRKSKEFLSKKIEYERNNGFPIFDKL
* marks the source's active call; other numbers are inactive results; ! = not active in a repeat.

Screening C=c1ccc(S(=O)(=O)N2CCCC2)cc1=c1nnc2n1NC(C)=c1ccccc1=2 returned mcGAS MS inh 1.
`Cc1ccc(NC(=O)C2CCCNC2)nc1` (stereo not drawn) gave mcGAS MS inh 2.
`CCn1c(C)cc(O)c(C(c2cccs2)N2CCCCC2)c1=O` (stereo not drawn) gave mcGAS MS inh 63*.
For CSc1ccc(C2NC(C(=O)O)CS2)cc1 (stereo not drawn) the results were mcGAS MS inh -4.
Cc1cc(O)ccc1C(=O)O was read as mcGAS MS inh -1.
`Cc1oc2ccccc2c1C#N` gave mcGAS MS inh -7.
For CSCC(=O)N(C)C1CCCN(Cc2ccccc2F)C1 (stereo not drawn) the results were mcGAS MS inh -11.
`Cc1nn(Cc2ccc(Cl)cc2Cl)c2sc(C(=O)N3CCNC(=O)C3)cc12` gave mcGAS MS inh 0.
CCCc1cc(=O)[nH]c2n[nH]c(=S)n12 was read as mcGAS MS inh 7.
For CCNC(=O)N1CCc2nc(N3CCOCC3)nc(Oc3ccc(OC)cc3)c2C1 the results were mcGAS MS inh -1.
Nc1nc2ncc(CNc3ccc(C(=O)N[C@@H](CCC(=O)O)C(=O)O)cc3)nc2c(=O)[nH]1 was read as mcGAS MS inh 82*!.
`O=C(c1ccc2ccccc2c1)N1CCC(n2c(=O)[nH]c3ccccc32)CC1` gave mcGAS MS inh -5.
`Cn1c(N)c(C(=O)CSc2nnc3c(n2)[nH]c2ccccc23)c(=O)n(C)c1=O` gave mcGAS MS inh -5.
`COC(=O)C1=C(C)NC(C)=C(C(=O)OCCN)C1c1ccccc1C(F)(F)F` (stereo not drawn) gave mcGAS MS inh -7.
For Cc1ccc(Cl)cc1N=Cc1nc(-c2ccc(Cl)cc2)oc1O the results were mcGAS MS inh -19.
O=c1c(-c2ccccc2)coc2cc(O)cc(O)c12 was read as mcGAS MS inh 86*.
COc1ccc(CC(=O)NC2CCSc3ccc(Cl)cc32)cc1OC (stereo not drawn) was read as mcGAS MS inh -2.
Cc1cccc(NC(=O)CNC(=O)c2cncn2-c2ccc(F)cc2)c1C was read as mcGAS MS inh -16.
Screening Cc1noc(C)c1C1CCCN1Cc1cccc(Cn2cccn2)c1 (stereo not drawn) returned mcGAS MS inh -5.
`CCN(CC)CCNc1ccc(CO)c2sc3ccccc3c(=O)c12` gave mcGAS MS inh 66*!.
O=C1NC(=O)C2C1Sc1[nH]c(=O)sc1C2c1ccco1 (stereo not drawn) was read as mcGAS MS inh 89*.
Screening OCCC1CN(Cc2ccc3c(c2)OCCO3)CCN1Cc1ccsc1 (stereo not drawn) returned mcGAS MS inh -1.
`O=C(O)C1CSC(c2cc(Br)c(O)c(Br)c2)N1` (stereo not drawn) gave mcGAS MS inh 87*.
Screening CCc1noc(C(C)N2CCN(S(=O)(=O)c3c(C)c(C)c(C)c(C)c3C)CC2)n1 (stereo not drawn) returned mcGAS MS inh -3.
Screening COc1ccc(C(=O)CSc2nc3sc(C)cc3c(=O)n2C)cc1 returned mcGAS MS inh 3.
For Cc1cccnc1CCNC(=O)C1CCCN(C2CCN(C(=O)C3CC3)CC2)C1 (stereo not drawn) the results were mcGAS MS inh -14.
COc1ccc(C2=C(C)N([O-])C(C)(C)[N+]2=O)cc1 was read as mcGAS MS inh -7.
`CC(CCc1ccccc1)NC(=O)CC1CSc2nc3c(c(=O)n21)CCCC3` (stereo not drawn) gave mcGAS MS inh -8.
`CC(=O)N1CCCN(c2ccncc2N)CC1` gave mcGAS MS inh -2.
Screening Fc1ccccc1N1CCN(Cn2[nH]c(-c3ccccc3)nc2=S)CC1 returned mcGAS MS inh 5.
For COc1cc(CN(C)Cc2oc(CO)cc(=O)c2O)ccc1OC(F)F the results were mcGAS MS inh -31.
`O=C1C2Sc3[nH]c(=O)sc3C(c3ccc(O)cc3)C2C(=O)N1c1ccc(Cl)cc1` (stereo not drawn) gave mcGAS MS inh 0.
Screening N#CC(=Cc1ccc(Br)cc1)c1nnc2n1CCCCC2 returned mcGAS MS inh 60*.
CC(C)C(=O)Nc1cc(C2CC2)nn1C1CCS(=O)(=O)C1 (stereo not drawn) was read as mcGAS MS inh 82*.
CCc1nn2c(N)c(C=C3C=CC(=O)C=C3)c(=O)nc2s1 was read as mcGAS MS inh 89*.
Screening O=C1NC(=S)SC1=Cc1ccccc1[N+](=O)[O-] returned mcGAS MS inh 2.
Screening C[N+](C)(C)CCCCCC[N+](C)(C)C returned mcGAS MS inh -8.
CC(=O)Nc1ccc(NC(=O)Cn2nc(-c3ccc(F)cc3)ccc2=O)cc1 was read as mcGAS MS inh -13.
Screening CC(C)c1ccc(-n2ncc(C(=O)N(C)CCc3ccccc3)c2N)cc1 returned mcGAS MS inh -3.
For O=[N+]([O-])c1ccc(N=Nc2c(O)n(Cc3ccccc3)c3ccccc23)c([N+](=O)[O-])c1 the results were mcGAS MS inh 5.
`O=C(NCC(=O)N1CCN(c2cccc(Cl)c2)CC1)c1ccco1` gave mcGAS MS inh -17.
CCN1CCCCC1C(=O)N(C)CC1CCN(CCc2ccccc2F)CC1 (stereo not drawn) was read as mcGAS MS inh -2.
Screening CCOCCOC(=O)C1=C(C)N(C)C(=O)NC1c1cccc([N+](=O)[O-])c1 (stereo not drawn) returned mcGAS MS inh -7.
`CNC(=O)NC(=O)C(C)Sc1nnc(-c2ccc(C(C)(C)C)cc2)n1C` (stereo not drawn) gave mcGAS MS inh 2.

Assay outcomes deposited in PubChem BioAssay by Fisher Drug Discovery Resource Center.
